{
  "source": "PubChem BioAssay (NCI)",
  "note": "About 83,000 compounds went through this panel and 20% of them were active in at least one assay; those are over-represented in the sample as a whole.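 Values shown are percent growth following 48 h exposure of cells in 96-well plates to a single concentration of compound; below 10 was considered active.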 Values without a mark were called inactive. The source made the active and inactive calls.",
  "data": [
    {"system": "HS 578T breast", "test": "NCI-60 one-dose screen, 48 h (100 = growth as untreated, 0 = no growth, -100 = all killed)", "conditions": "10 µM unless noted", "values": [
      {"smiles": "O=C1OC(Cc2ccccc2)C1c1ccccc1", "note": "(centres undefined)", "growth": "107%"},
      {"smiles": "COc1cccc(/C=N/NC(=O)c2cnn3c2NC(c2ccccc2)C3)c1Oc1ccccc1", "note": "(centres undefined)", "growth": "93.4%"},
      {"smiles": "COc1ccc(NC(=O)c2cc(NCc3cc(O)ccc3O)ccc2O)cc1", "growth": "90.1%"},
      {"smiles": "COc1cc2nc(-c3ccc(Cl)cc3)cc(OCCCN3CCCC3)c2cc1OC", "growth": "68.6%"},
      {"smiles": "COc1ccc(C/C(=C(\\C)c2ccc(OCCN3CCCC3)cc2)c2ccc(OCCN3CCCC3)cc2)cc1", "growth": "66.7%"},
      {"smiles": "COc1cc(NC(C)CCCNC(=O)CCC(=O)NCCCNCCCCCCCCNCCCNC(=O)CCC(=O)NCCCC(C)Nc2cc(OC)cc3cccnc23)c2ncccc2c1", "note": "(centres undefined)", "growth": "75%"},
      {"smiles": "COc1ccc(Cc2cnc(NC(=O)c3ccc4c(c3)OCCO4)s2)cc1", "growth": "31.7%"},
      {"smiles": "CC(=O)N1c2ccccc2NC2=C(C(=O)NC2(C)C)C1c1ccco1", "note": "(centres undefined)", "growth": "83.3%"},
      {"smiles": "O=S(=O)(NCCNc1nccc(-c2c(-c3cccc(F)c3)nc3sccn23)n1)c1ccc(Cl)cc1", "growth": "72.5%"},
      {"smiles": "CC(Sc1nc2sc3c(c2c(=O)n1-c1ccc(Cl)cc1)CCCC3)C(=O)Nc1nc(-c2ccc(Br)cc2)cs1", "note": "(centres undefined)", "growth": "112%"},
      {"smiles": "C[C@@H](Nc1ncnc2ccc(-c3cnc(N)nc3)cc12)c1ccc(F)cc1", "growth": "69.2%"},
      {"smiles": "CC1(C)CC[C@]23CC[C@]4(C)[C@H](CC[C@@H]5[C@@]6(C)CCCNC(C)(C)[C@@H]6CC[C@]54C)[C@H]2[C@H]1OC3", "growth": "-9.12% (active)"},
      {"smiles": "COc1ccc(C(=O)c2nc3ccccc3n2CC(=O)c2ccc(Cl)cc2)cc1", "growth": "8.51% (active)"}
    ]},
    {"system": "NCI/ADR-RES ovarian", "test": "NCI-60 one-dose screen, 48 h (100 = growth as untreated, 0 = no growth, -100 = all killed)", "conditions": "10 µM unless noted", "values": [
      {"smiles": "CCCCCN1C=C/C(=C\\C(=O)N(C)c2ccc(Oc3ccccc3)cc2)c2ccccc21", "growth": "100%"},
      {"smiles": "CNC(=O)c1cncc(Cn2nc(C)c(NC(=O)c3ccc(COc4ccc(C(F)(F)F)cc4C)cc3)c2C)c1", "growth": "96.4%"},
      {"smiles": "Nc1c(C(=O)Nc2ccnc3ccccc23)sc2nc3c(cc12)CN(Cc1ccccc1)CC3", "growth": "69.2%"},
      {"smiles": "CC1=C(C(=O)/C=C/c2ccc(N(C)C)cc2)C(c2ccccc2)NC(=S)N1", "note": "(centres undefined)", "growth": "100%"},
      {"smiles": "Nc1nc(Nc2ccccc2SSc2ccccc2Nc2nc(N)nc(-c3cccs3)n2)nc(-c2ccsc2)n1", "growth": "4.43% (active)"},
      {"smiles": "COc1cc2c(cc1OC)C(=O)/C(=C/c1cc(C)c(O)c(C)c1)S2", "growth": "15.3%"},
      {"smiles": "COc1cc2c(=O)n(CCCN(C)C)c3c4cc5c(cc4ccc3c2cc1OC)OCO5", "growth": "53.5%"},
      {"smiles": "CCN(CC)CC[n+]1cc2cc(OC)c(OC)cc2c2ccc3cc4c(cc3c21)OCO4", "growth": "70.5%"},
      {"smiles": "O=C(Nc1ccc(NC(=O)c2cc(=O)[nH]c3ccccc23)cc1)Nc1cccc(Cl)c1", "growth": "94.9%"},
      {"smiles": "COc1ccc(/C=C2\\Oc3cc(OCCCN4CCCCC4)ccc3C2=O)cc1OC", "growth": "97.1%"},
      {"smiles": "Cc1nc(N)nc(N[C@@H](C)c2nc3cccc(NCc4ccc(C(=O)NO)cc4)c3c(=O)n2-c2ccccc2)n1", "growth": "103%"},
      {"smiles": "Cc1ccc(/C=N/NC(=O)CSc2nc3ccccc3c(=O)n2Cc2ccc(S(N)(=O)=O)cc2)cc1", "growth": "96.8%"},
      {"smiles": "COc1cc(/C(C)=C(\\c2ccc(Cl)cc2)c2ccc(OCCN3CCCC3)cc2)ccc1F", "growth": "69.9%"},
      {"smiles": "COc1cc2nc(-c3ccc(Cl)cc3)cc(OCCCN3CCOCC3)c2cc1OC", "growth": "44.6%"},
      {"smiles": "COc1ccc(NC(N)=NCCCOc2ccc(F)cc2)cc1", "growth": "99%"},
      {"smiles": "COC(=O)CNC(=O)[C@]12CCC(C)(C)C[C@H]1C1=CC[C@@H]3[C@@]4(C)Cc5c([nH]c6ccccc56)C(C)(C)[C@@H]4CC[C@@]3(C)[C@]1(C)CC2", "growth": "89.6%"},
      {"smiles": "C[C@H]1[C@H](C)CC[C@]2(C(=O)Nc3ccc4ncccc4c3)CC[C@]3(C)C(=CC[C@@H]4[C@@]5(C)CCCNC(C)(C)[C@@H]5CC[C@]43C)[C@H]12", "growth": "-48.6% (active)"},
      {"smiles": "COc1cc(NC(C)CCCNC(=O)CCC(=O)NCCCNCCCCCCCCCCNCCCNC(=O)CCC(=O)NCCCC(C)Nc2cc(OC)cc3cccnc23)c2ncccc2c1", "note": "(centres undefined)", "growth": "101% [8 µM]"},
      {"smiles": "CCCCCN1C=C/C(=C\\C(=O)n2ccc3ccccc32)c2ccccc21", "growth": "94.3%"},
      {"smiles": "Cc1cc2nc3c4ccc(Br)cc4n(CCN(C)C)c3nc2cc1C", "growth": "17%"},
      {"smiles": "CC1(C)CC(=O)C2=C(C1)N(c1ccc(F)cc1F)C(N)=C(C#N)C2c1cc(Br)ccc1F", "note": "(centres undefined)", "growth": "85.7%"}
    ]}
  ]
}
